From PubChem BioAssay AID1159580 (chemical genetic matrix, 2015)
The campaign covered roughly 5,500 compounds. About 2,000 (36%) were called active. Roughly 18% stayed inconclusive and do not appear here. Rule as the data show it: active = normalized growth mostly below about 0.91 (no sharp cut-off); inconclusive = no clear call, values can overlap the other calls; inactive = mostly above about 0.92. The list shows a part of the results.

Assay: chemical genetic growth profiling, strain panel (AID 1159580);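 also: tested at 20 µM; growth read once vehicle control cultures reached saturation at 30 °C; 1 = growth at the plate median or of vehicle wells; lower values mean less growth of the strain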
Conditions: growth OD

Measured: normalized growth

COC(=O)c1c(OC)cc2c(c1C)Oc1c(Cl)c(O)c(Cl)c(C)c1C(=O)O2
active: S. cerevisiae deletion strains, locus YKL190W, strain CNB1, active compounds read low 0.911 | S. cerevisiae deletion strains, locus YMR263W, strain SAP30, active compounds read low 0.882 | S. cerevisiae deletion strains, locus YNL307C, strain MCK1, active compounds read low 0.838 | S. cerevisiae deletion strains, locus YPL241C, strain CIN2, active compounds read low 0.913 | S. cerevisiae deletion strains, locus YPR163C, strain tif3, active compounds read low 0.901
inactive: S. cerevisiae deletion strains, locus YJR075W, strain HOC1, active compounds read low 0.893 | S. cerevisiae deletion strains, locus YKL009W, strain mrt4, active compounds read low 0.975 | S. cerevisiae deletion strains, locus YKL068W, active compounds read low 0.976 | S. cerevisiae deletion strains, locus YKL085W, strain MDH1 (second series), active compounds read low 0.979 | S. cerevisiae deletion strains, locus YKL085W, strain MDH1, active compounds read low 0.979 | S. cerevisiae deletion strains, locus YKL160W, strain elf1, active compounds read low 0.993 | S. cerevisiae deletion strains, locus YKR001C, strain vps1, active compounds read low 0.949 | S. cerevisiae deletion strains, locus YKR026C, strain gcn3, active compounds read low 0.977 | S. cerevisiae deletion strains, locus YKR091W, strain srl3, active compounds read low 0.986 | S. cerevisiae deletion strains, locus YLL001W, strain dnm1, active compounds read low 0.979 | S. cerevisiae deletion strains, locus YLL026W, active compounds read low 0.983 | S. cerevisiae deletion strains, locus YLL041C, strain sdh2, active compounds read low 0.978 | S. cerevisiae deletion strains, locus YLR027C, strain aat2, active compounds read low 0.991 | S. cerevisiae deletion strains, locus YLR039C, strain RIC1, active compounds read low 0.796 | S. cerevisiae deletion strains, locus YLR058C, strain SHM2, active compounds read low 0.919 | S. cerevisiae deletion strains, locus YLR102C, strain apc9, active compounds read low 0.927 | S. cerevisiae deletion strains, locus YLR113W, strain HOG1, active compounds read low 0.968 | S. cerevisiae deletion strains, locus YLR221C, strain rsa3, active compounds read low 0.982 | S. cerevisiae deletion strains, locus YLR258W, strain gsy2, active compounds read low 0.992 | S. cerevisiae deletion strains, locus YLR262C, strain YPT6 (second series), active compounds read low 0.927 | S. cerevisiae deletion strains, locus YLR262C, strain YPT6, active compounds read low 0.795 | S. cerevisiae deletion strains, locus YLR268W, strain sec22, active compounds read low 0.905 | S. cerevisiae deletion strains, locus YLR320W, strain mms22, active compounds read low 0.964 | S. cerevisiae deletion strains, locus YLR330W, strain CHS5, active compounds read low 0.929 | S. cerevisiae deletion strains, locus YLR342W, strain FKS1 (second series), active compounds read low 0.927 | S. cerevisiae deletion strains, locus YLR342W, strain FKS1, active compounds read low 0.986 | S. cerevisiae deletion strains, locus YLR357W, strain rsc2, active compounds read low 1.05 | S. cerevisiae deletion strains, locus YLR370C, strain arc18, active compounds read low 0.984 | S. cerevisiae deletion strains, locus YLR371W, strain rom2, active compounds read low 0.976 | S. cerevisiae deletion strains, locus YLR384C, strain iki3, active compounds read low 0.994 | S. cerevisiae deletion strains, locus YLR418C, strain cdc73, active compounds read low 0.863 | S. cerevisiae deletion strains, locus YML016C, strain PPZ1, active compounds read low 0.936 | S. cerevisiae deletion strains, locus YML032C, strain rad52, active compounds read low 0.96 | S. cerevisiae deletion strains, locus YML120C, strain ndi1, active compounds read low 0.973 | S. cerevisiae deletion strains, locus YML124C, strain tub3, active compounds read low 0.945 | S. cerevisiae deletion strains, locus YMR058W, strain fet3, active compounds read low 0.982 | S. cerevisiae deletion strains, locus YMR078C, strain ctf18, active compounds read low 0.935 | S. cerevisiae deletion strains, locus YMR125W, strain sto1, active compounds read low 1.01 | S. cerevisiae deletion strains, locus YMR129W, active compounds read low 1.01 | S. cerevisiae deletion strains, locus YMR205C, strain PFK2, active compounds read low 0.989 | S. cerevisiae deletion strains, locus YMR223W, strain ubp8, active compounds read low 0.947 | S. cerevisiae deletion strains, locus YMR231W, strain pep5, active compounds read low 0.993 | S. cerevisiae deletion strains, locus YMR307W, strain GAS1, active compounds read low 0.869 | S. cerevisiae deletion strains, locus YNL067W, strain RPL9B, active compounds read low 0.895 | S. cerevisiae deletion strains, locus YNL071W, strain lat1, active compounds read low 0.982 | S. cerevisiae deletion strains, locus YNL128W, strain TEP1, active compounds read low 0.89 | S. cerevisiae deletion strains, locus YNL153C, strain GIM3, active compounds read low 0.909 | S. cerevisiae deletion strains, locus YNL183C, strain NPR1, active compounds read low 0.9 | S. cerevisiae deletion strains, locus YNL209W, strain ssb2, active compounds read low 0.996 | S. cerevisiae deletion strains, locus YNL233W, strain BNI4, active compounds read low 0.938 | S. cerevisiae deletion strains, locus YNL248C, strain rpa49, active compounds read low 1.02 | S. cerevisiae deletion strains, locus YNL250W, strain rad50, active compounds read low 0.986 | S. cerevisiae deletion strains, locus YNL271C, strain bni1, active compounds read low 0.985 | S. cerevisiae deletion strains, locus YNL298W, strain CLA4, active compounds read low 0.977 | S. cerevisiae deletion strains, locus YNL322C, strain KRE1 (second series), active compounds read low 0.997 | S. cerevisiae deletion strains, locus YNL322C, strain KRE1, active compounds read low 0.937 | S. cerevisiae deletion strains, locus YNR049C, strain mso1, active compounds read low 0.994 | S. cerevisiae deletion strains, locus YNR052C, strain pop2, active compounds read low 0.948 | S. cerevisiae deletion strains, locus YOL006C, strain TOP1, active compounds read low 0.757 | S. cerevisiae deletion strains, locus YOL012C, strain htz1 0.865 | S. cerevisiae deletion strains, locus YOL147C, strain pex11, active compounds read low 0.946 | S. cerevisiae deletion strains, locus YOR001W, strain rrp6, active compounds read low 1.01 | S. cerevisiae deletion strains, locus YOR061W, strain CKA2, active compounds read low 0.892 | S. cerevisiae deletion strains, locus YOR069W, strain VPS5, active compounds read low 0.953 | S. cerevisiae deletion strains, locus YOR070C, strain gyp1, active compounds read low 0.984 | S. cerevisiae deletion strains, locus YOR080W, strain dia2, active compounds read low 0.992 | S. cerevisiae deletion strains, locus YOR083W, strain WHI5, active compounds read low 0.997 | S. cerevisiae deletion strains, locus YOR106W, strain vam3, active compounds read low 1.01 | S. cerevisiae deletion strains, locus YOR136W, strain idh2, active compounds read low 0.943 | S. cerevisiae deletion strains, locus YOR144C, strain elg1, active compounds read low 0.947 | S. cerevisiae deletion strains, locus YOR184W, strain ser1, active compounds read low 0.918 | S. cerevisiae deletion strains, locus YOR231W, strain MKK1, active compounds read low 0.927 | S. cerevisiae deletion strains, locus YOR265W, strain rbl2, active compounds read low 0.989 | S. cerevisiae deletion strains, locus YOR270C, strain vph1, active compounds read low 0.927 | S. cerevisiae deletion strains, locus YOR290C, strain snf2, active compounds read low 0.995 | S. cerevisiae deletion strains, locus YOR316C, strain cot1, active compounds read low 0.933 | S. cerevisiae deletion strains, locus YPL051W, strain arl3, active compounds read low 0.98 | S. cerevisiae deletion strains, locus YPL055C, strain LGE1, active compounds read low 0.864 | S. cerevisiae deletion strains, locus YPL078C, strain atp4, active compounds read low 0.982 | S. cerevisiae deletion strains, locus YPL106C, strain sse1, active compounds read low 1.03 | S. cerevisiae deletion strains, locus YPL240C, strain hsp82, active compounds read low 0.979 | S. cerevisiae deletion strains, locus YPL256C, strain CLN2, active compounds read low 0.938 | S. cerevisiae deletion strains, locus YPR119W, strain clb2, active compounds read low 0.937 | S. cerevisiae deletion strains, locus YPR141C, strain kar3, active compounds read low 0.968 | S. cerevisiae deletion strains, locus YPR167C, strain met16, active compounds read low 0.927 | S. cerevisiae deletion strains, strain wtn01, active compounds read low 0.936 | S. cerevisiae strains, strain wild type, active compounds read low 0.915
